Assay outcomes deposited in PubChem BioAssay by National Center for Advancing Translational Sciences (NCATS).
Hits are enriched below; roughly 19% of the tested compounds scored in any of these assays.
ELG1 DNA repair: ELG1-dependent DNA repair inhibition | HEK293T ELG1-luciferase reporter, luminescence, 16 h; DNA damage induced by 5-fluorouridine | Potency, µM (doses to about 46.1 µM), actives largely listed as inhibitors | hit rate 2.3% among 330,000 | AID 504467; further: nearly all actives have a fitted effect of over 55% in size
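Luminescence from the luciferase reporter, measured 30 min after ONE-Glo reagent at room temperature, was the read-out. Beforehand, 2,000 cells per well were exposed for 16 hr at 37 °C to 5-fluorouridine together with compound or vehicle.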
HT1080 IDH1KD tx: kills HT-1080 cells with IDH1 knockdown; AID 686971; HT-1080 IDH1 knockdown viability, ATP luminescence, 48 h; hit rate 2% among 360,000; Potency, µM (titrated, usually from 46.1 µM), hits mostly cytotoxic
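Using the IDH1-knockdown HT-1080 line run in the same batch and compound series as the NT line, viability after 48 h at 37 °C was determined by CellTiter-Glo luminescence and expressed as % activity.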
DT40 TDP1 no CPT: qHTS for Inhibitors of human tyrosyl-DNA phosphodiesterase 1 (TDP1): qHTS in cells in absence of CPT; DT40 Tdp1-/- hTDP1 cells, no CPT, ATP luminescence, 48 h; Potency, µM (doses to about 46.2 µM), most hits filed as inhibitors; hit rate 15% among 420,000; further: nearly all actives have a fitted effect of over 55% in size
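Growth kinetics read by CellTiter-Glo luminescence after ≥48 hr at 37 °C. Cells: DT40 Tdp1-/- stably carrying human TDP1, 400 per well, compound exposure in the absence of CPT (DMSO vehicle).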
HT1080NT lethal: kills 2HG-producing HT-1080-NT fibrosarcoma cells | HT-1080-NT fibrosarcoma viability, CellTiter-Glo ATP luminescence, 48 h | Potency, µM (top dose mostly 46.1 µM), hits mostly cytotoxic | hit rate 1.6% among 360,000 | AID 686970;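 further: NT is the 2HG producing partner of a matched IDH1 knockdown line; nearly all actives have a fitted effect of over 55% in size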
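Viability by CellTiter-Glo luminescence after 48 h compound exposure at 37C of HT-1080-NT cells (750/well, RPMI, 5% FBS). % activity scaled between DMSO wells and medium-only wells, then curve-fitted and categorized by curve class.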
IL1B secr inh: inhibitors of inflammasome signaling (IL-1 beta secretion); THP-1 LPS/ATP IL-1B secretion, AlphaLISA, 16 h; hits give low values; hit rate 4.7% among 360,000; activity change, % at 57.5 µM; AID 743279; in the data active means activity change below about -50%; inconclusive means mostly about -30% to -49%
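THP-1 cells pretreated 1 hr with compounds (up to 57.5 uM final), then stimulated with LPS (250 ng/mL final) plus ATP (1.25 mM final); secreted IL-1B measured by AlphaLISA after 16 hr, decreased signal indicating inhibition.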
TDP1 cell CPT: growth inhibition of DT40 Tdp1-/-;hTDP1 cells with camptothecin (screen for TDP1 inhibitors); chicken DT40 Tdp1-/-;hTDP1 cells + 20 nM CPT, ATP luminescence, 48 h; Potency, µM (titrated, usually from 46.2 µM), most hits filed as inhibitors; hit rate 12% among 420,000; AID 686979; further: nearly all actives have a fitted effect of over 55% in size
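Cell growth measured by CellTiter-Glo luminescence after a minimum 48 h, 37 C compound exposure with 20 nM CPT in Tdp1-knockout DT40 cells stably expressing hTDP1, seeded 400/well; qHTS titration format.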
A number is an active result; n = inactive; u = inconclusive; x = no result given; [ ] = dose if it differs, or a comment. Unless noted, the call rests on the fitted dose curve; in most records, active means well fitted curve in the direction sought with a large enough effect; inconclusive means small, poorly fitted or top-dose-only effect, or another doubt; inactive means no such curve, though single readings can be large; an effect the other way counts as inactive or inconclusive.

SMILES	ELG1 DNA repair	HT1080 IDH1KD tx	DT40 TDP1 no CPT	HT1080NT lethal	IL1B secr inh	TDP1 cell CPT
COc1ccc2c(c1)OC(=O)CC2c1cc(OC)c(OC)c(OC)c1 (stereo unspecified)	n	15µM	u	u	n	u
COc1ccc(-c2ccnc(-n3ncc(C(=O)NCc4ccon4)c3C3CC3)n2)cc1F	x	x	23µM	x	x	u
O=C(NC(=S)NCc1nc2ccccc2[nH]1)c1ccccc1F	u	n	16.4µM	n	n	23.1µM
COc1ccccc1-n1c(SCC(=O)N2CCc3ccccc32)nc2c(c1=O)SCC2	u	n	7.3µM	n	n	9.2µM
CC(C)Cn1c(N)c(C(=O)COC(=O)c2ccc3c(c2)OCCO3)c(=O)n(C)c1=O	7.1µM	n	21µM	n	n	18µM
CCOc1ccccc1N=c1oc2cc(O)ccc2cc1C(=O)NCC1CCCO1 (stereo unspecified)	u	u	u	u	n	11µM
CN1OC[C@@H]2CN(Cc3ccccc3)[C@H](c3cccc(-c4ccc(C#N)cc4)c3)C[C@@H]21	x	u	u	n	u	u
Cc1ccc(NC(=O)CSCn2nnc3c(=O)[nH]c(Cc4ccc(F)cc4)nc32)c(C)c1	x	x	n	x	x	n
O=C1C(=O)N(CNc2ccccn2)c2ccccc21	n	n	1.6µM	u	n	2.1µM
Cc1ccc(NC(=S)N/N=C/c2ccc([N+](=O)[O-])s2)cc1	n	u	u	u	-73.2	u
CCOC(=O)c1c(-c2cccs2)csc1NC(=O)CN1CCOCC1	u	n	20.6µM	n	n	u
NC(=O)COn1c(SCC(N)=O)nc2ccccc2c1=O	u	n	n	n	n	n
Cc1nc(NCc2cnn(C)c2C)sc1-c1ccn(CC2COc3ccccc3O2)n1 (stereo unspecified)	x	x	u	x	x	n[9.04 µM]
CC(=O)Nc1nonc1-c1nnc(SCC(=O)Nc2cccc(C)c2C)n1-c1ccccc1	x	x	26µM	x	x	23µM
COCCNC(=O)C1(C)CCCN(C(=O)c2ccc(C#N)cc2)C1 (stereo unspecified)	x	n	n	u	n	n
O=S(=O)(Nc1ccc(C(O)(C(F)(F)F)C(F)(F)F)cc1)c1cccc2cccnc12	x	u	23µM	u	n	16µM
COc1ccc(CN2CC[C@H]3C=CC[C@@H](C(=O)NCc4cccnc4)[C@H]3C2=O)cc1OC	x	x	n	x	x	n
COc1cc(C2CC(=O)c3c([nH]c(C(=O)OC4CCCC4)c3C)C2)cc(OC)c1OC (stereo unspecified)	x	x	1.8µM	x	x	1.6µM
COc1ccccc1N1CCN(c2nc3c(S(=O)(=O)c4ccc(C)c(C)c4)nnn3c3ccc(Cl)cc23)CC1	x	x	n	x	x	n
Nc1ncnc2c(C3OC(CO)C(O)C3O)scc12 (stereo unspecified)	x	0.037µM	0.016µM	0.26µM	-116	0.012µM
CS(=O)(=O)N1CCC(C(=O)N2CCc3ccccc3C2)CC1	n	n	n	n	n	n
Cc1ccccc1NC(=S)N(CCN1CCCCCC1)Cc1cccs1	n	n	u	n	n	u
CC(=O)Nc1ccc(C(=O)Nc2ccc3c(c2)N(C2CCCC2)C(=O)c2ccccc2S3)cc1	x	x	16µM	x	x	21µM
CC(=O)c1ccc(N2CCN(S(=O)(=O)c3c(C)[nH]c(C)c3C(=O)N3CCCCC3)CC2)cc1	n	n	n	n	n	n
COc1ccc2cc(CCNS(=O)(=O)c3c(C)cc(C)cc3C)c(=O)[nH]c2c1	n	n	n	n	n	u
SMILES	ELG1 DNA repair	HT1080 IDH1KD tx	DT40 TDP1 no CPT	HT1080NT lethal	IL1B secr inh	TDP1 cell CPT
Cc1cccc(NC2=NC(=S)N(c3ccc(C(=O)O)cc3)C23CCCCC3)c1	n	n	n	n	n	u
O=C(COc1ccc2ccccc2c1)N[C@@H](C(=O)O)c1ccc(O)cc1	n	n	n	n	n	n
COc1cccc(-c2nccc(N(C)Cc3ccco3)n2)c1	x	x	n	x	x	n
CNc1oc(/C=C/c2cc(OC)c(OC)c(OC)c2)nc1C#N	x	x	23µM	x	x	u
CCCC[C@@H](CNC)NC[C@H](NCCCCC1CCCCC1)C(C)C	n	u	5.2µM	u	u	6.5µM
COc1ccccc1-c1nc(CNC(=O)Nc2ccccc2)c(C)o1	x	x	n	x	x	n
CCOC(=O)/C(=N\Nc1ncnc2ccccc12)c1ccc(C)cc1	u	n	n	n	n	n
O=C(Cn1sc2ccccc2c1=O)Nc1ccc(F)cc1	x	u	2.1µM	u	-104	2.9µM
COc1ccc(C)cc1N(C(=O)c1snc(C(N)=O)c1N)C(C(=O)NC1CCCC1)c1ccc(F)cc1 (stereo unspecified)	n	n	16µM	u	n	u
O=C1NC(=O)C(Cc2ccccc2F)(C2CCN(Cc3cccn3-c3cccnc3)CC2)N1 (stereo unspecified)	x	x	n	x	x	n
O=C(O)C1CSC(c2ccccc2Cl)N1C(=O)c1ccc(Cl)cc1 (stereo unspecified)	n	n	n	n	n	n
Cc1c(C)n(CCc2ccccc2)c2ncnc(NCCCN(C)C)c12	u	u	u	u	-72	u
N#Cc1ccc(CSc2nnc(-c3cccs3)n2-c2ccccc2)cc1	21µM	n	n	n	n	n
Nc1ccc2oc3ccc(N)cc3c(=O)c2c1	u	n[9.24 µM]	n	n	-73	n
Cc1ccc(C)c(S(=O)(=O)N2CCCOC2CNC(=O)C(=O)NCc2ccncc2)c1 (stereo unspecified)	n	n	n	n	n	n
Cc1ccc2c(c1)c1c(c(=O)n(-c3ccccc3C)c(=O)n1CC(=O)NCc1ccccc1)n2C	x	x	18µM	x	x	u
CCOC(=O)c1c(NC(=O)COC(=O)CCOc2ccc(C)cc2)sc(C(=O)N(C)C)c1C	n	n	n	n	n	n
CCCCCC(=O)N1C[C@H](n2cc(C3CC3)nn2)[C@@H](O)C[C@@H]1c1ccc(C)cc1	x	n	n	n	n	n
N#Cc1c(N)[nH]c(C(=O)c2ccccc2)c1-c1ccccc1Br	x	n	u	n	n	u
Cc1cc2nc(C3CCN(C(=S)NCCCOC(C)C)CC3)[nH]c2cc1C	u	n	n	n	n	n
CCN1CCCC1CNC(=O)Cn1nc(C)n2nc(-c3ccccc3)cc2c1=O (stereo unspecified)	u	n	n	n	n	n
O=C(NCc1ccc(F)cc1)c1cc(C2CCCN(C(=O)c3ccc4c(c3)CCO4)C2)on1 (stereo unspecified)	x	n	23µM	n	n	18µM
